Whole data set: some 39,000 sequences, median “fluorescence intensity (a.u.)” near 4,300, cut for the highest 2% near 39,000. The full list was thinned out, with the highest values kept by preference.
Biological target: T1, OsSMF1 (Oryza sativa, UniProt Q6ZLB0 1-436)
T1 sequence: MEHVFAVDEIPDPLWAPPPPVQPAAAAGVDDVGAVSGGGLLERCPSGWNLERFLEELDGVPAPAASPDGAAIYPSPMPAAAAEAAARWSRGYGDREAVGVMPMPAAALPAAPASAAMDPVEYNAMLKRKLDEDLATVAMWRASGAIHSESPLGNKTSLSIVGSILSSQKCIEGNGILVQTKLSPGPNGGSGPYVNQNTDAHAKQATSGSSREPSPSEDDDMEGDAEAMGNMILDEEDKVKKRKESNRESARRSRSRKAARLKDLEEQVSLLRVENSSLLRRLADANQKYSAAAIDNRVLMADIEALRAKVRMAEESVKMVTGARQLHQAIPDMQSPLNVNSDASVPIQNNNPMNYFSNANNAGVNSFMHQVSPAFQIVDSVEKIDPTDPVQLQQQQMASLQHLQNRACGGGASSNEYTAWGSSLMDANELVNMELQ
Assay: protein-binding microarray (RPBM); PBS, 2% BSA, 51.3 ng/ul salmon testes DNA, 50 uM zinc acetate, 200 nM TF, 25 C, 1 h; high values mean tight binding
Conditions: protein: recombinant; tags: N-terminal polyhistidine and DsRed monomer fusion (pET32a); chain copies: 2; label: CyDye5-dUTP incorporated in the synthesized complementary strand; 3' TTTTT single-stranded linker to array surface; dsDNA, one strand shown
Summary of the method: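 Transcription factors, each fused N-terminally to a polyhistidine tag and DsRed, were expressed in E. coli BL21-CodonPlus and purified on Ni–NTA. A custom Agilent array was made double-stranded by primer extension with Cy5-dUTP and blocked with 2% BSA. It was incubated with 200 nM protein in PBS, 2% BSA, salmon testes DNA and 50 µM zinc acetate at 25 °C for 1 h, then washed. The binding signal is per-feature fluorescence intensity (arbitrary units) read on an Axon 4000B scanner.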

Point of comparison: “GTTTTGGTATTGGCTATAAAATGACATGGATGTTATTGGACGGAGTCACCTAGTGCAG”, binding signal 4760 fluorescence intensity (a.u.). Against it:
- CTGAAATGACCAGAATGCCCCTCCGTCCTACCCCACAATCCGGAGTCACCTAGTGCAG — higher, 19900 fluorescence intensity (a.u.)
- ACTTGTCACTTGGTTCACACTAAGAGCACTTGACATATCTCGGAGTCACCTAGTGCAG — higher, 17900 fluorescence intensity (a.u.)
- AGAGCAAGACAAGATGGTTAGTTCTCACACTTCAGATTGTCGGAGTCACCTAGTGCAG — higher, 41400 fluorescence intensity (a.u.)
- AGACACTTTTGCAGGGATTGCTCAGACTTAGTTTCAGAGTCGGAGTCACCTAGTGCAG — lower, 3940 fluorescence intensity (a.u.)
- TTAACGTGTACCACTACATGCATGCAGTGACGACAGTCAGCGGAGTCACCTAGTGCAG — lower, 3150 fluorescence intensity (a.u.)
- ACACTCTCGATGTATAGATTCACCCACGAGATGATGTGGCCGGAGTCACCTAGTGCAG — higher, 6570 fluorescence intensity (a.u.)
- GGGATAAAGAGAGGATGACACGTGGGACCCACATGTCAGCCGGAGTCACCTAGTGCAG — higher, 12400 fluorescence intensity (a.u.)
- CACCACTACCACGATCAGGCCCAAGAGATGATAAAGTGGCCGGAGTCACCTAGTGCAG — higher, 46500 fluorescence intensity (a.u.)
- GAGCTCCGACGAGCACCTCCCTGAAGCGTGGCAGGTCGAGCGGAGTCACCTAGTGCAG — lower, 3900 fluorescence intensity (a.u.)
- AATTTAACTCTTTCCCGCGTGGATGGCCGCATATATATGCCGGAGTCACCTAGTGCAG — lower, 3460 fluorescence intensity (a.u.)
- TATGGAGTTTACTATTCTCCTGATTATTACAAAATTTATACGGAGTCACCTAGTGCAG — higher, 30000 fluorescence intensity (a.u.)
- CAACACCCGTCCGCCAGAGAAGACCATCGTGACGCCACTCCGGAGTCACCTAGTGCAG — higher, 4880 fluorescence intensity (a.u.)
- CATCACACCCACTTGTCCGCACACAAGAAGAGACCAGCTACGGAGTCACCTAGTGCAG — higher, 50600 fluorescence intensity (a.u.)
- CACAGTGCACGCACGCAGCTACAAAGATGTCGTACGACCACGGAGTCACCTAGTGCAG — lower, 3260 fluorescence intensity (a.u.)
- GGAATAAATTATTTATCATTGGACCTACATGTCATGGACACGGAGTCACCTAGTGCAG — lower, 3950 fluorescence intensity (a.u.)
- CCAACCAACATCCCACATCGAACCATGCATTATTTATGAACGGAGTCACCTAGTGCAG — higher, 17300 fluorescence intensity (a.u.)
- ACCACACCATCGAACATGGTGTAGCTCACGGTAGTCCCAACGGAGTCACCTAGTGCAG — higher, 41000 fluorescence intensity (a.u.)
- TCCCCACATCACCCAACACGAGCTCACCACCACCACCACCCGGAGTCACCTAGTGCAG — lower, 3500 fluorescence intensity (a.u.)
- GGCGGCGGGTGGAGGGACGCCCGCTGAATCCGCCACCGGTCGGAGTCACCTAGTGCAG — lower, 3170 fluorescence intensity (a.u.)
- GTTTTATTGTTGAATTTTATATATTGTCACGTCCCCTTTTCGGAGTCACCTAGTGCAG — lower, 4350 fluorescence intensity (a.u.)
- TGGTGCGCTCGTTAAGCCAGCTCGGTTTATGTTAGATCATCGGAGTCACCTAGTGCAG — lower, 3210 fluorescence intensity (a.u.)
- ATACCATATGAGCAAATACGCAGGAATCAGTACTGTATTTCGGAGTCACCTAGTGCAG — higher, 39500 fluorescence intensity (a.u.)
- AGTACTAGTTGGAATCATATGTGTCTATGGAGTATATTTTCGGAGTCACCTAGTGCAG — lower, 3160 fluorescence intensity (a.u.)
- AGCAAATATTTACTGTAGTACTACACTGTCAAATCATGTACGGAGTCACCTAGTGCAG — lower, 3610 fluorescence intensity (a.u.)
- GGAGGAAAATGGCCCTGATCAGCATCAGGGCAAGTACTATCGGAGTCACCTAGTGCAG — lower, 3200 fluorescence intensity (a.u.)
- CGAACATAAGTTAGTGACGCATGCCTCAAAATGAAAAGGACGGAGTCACCTAGTGCAG — higher, 41400 fluorescence intensity (a.u.)
- TCCTTTGGAACATAAAAGTGACGTAGGCATGCAAATTTGTCGGAGTCACCTAGTGCAG — higher, 13700 fluorescence intensity (a.u.)
- TGGTAAGGTTGAAAATGGCATCAAAGTGAACAGGCCCTCACGGAGTCACCTAGTGCAG — higher, 22200 fluorescence intensity (a.u.)
- AGCAGACTCCACGTCGTCACCAACTTCCTTCCTCCTGGTCCGGAGTCACCTAGTGCAG — higher, 11300 fluorescence intensity (a.u.)
- GCTCCCTCGACGACCTCGTCAAGTCCCTCCGCGCCGACCCCGGAGTCACCTAGTGCAG — lower, 4170 fluorescence intensity (a.u.)
- CAAGTGGGGACAGCGCCACGTGCGCGCTCGCTCTTCTCCACGGAGTCACCTAGTGCAG — higher, 11500 fluorescence intensity (a.u.)
- GGTGCCCTAATAAGTACGGTGGTTGAACATTACACAATTCCGGAGTCACCTAGTGCAG — lower, 3770 fluorescence intensity (a.u.)
- ATCAGCTAAGGCCAATCGGTGGATTACACACATTGGGTTCCGGAGTCACCTAGTGCAG — higher, 47600 fluorescence intensity (a.u.)
- ACCGGGTTCCACATGTCATACACACATTACGTCTTGGAGTCGGAGTCACCTAGTGCAG — lower, 4450 fluorescence intensity (a.u.)
- CCGGTCGGTACTAGTTCGGGGCGTGACACATGGTAGTTATCGGAGTCACCTAGTGCAG — lower, 4000 fluorescence intensity (a.u.)
- TTTACATGTGTAGATCTAATGATGTGTTAATGCTAGTATACGGAGTCACCTAGTGCAG — lower, 4500 fluorescence intensity (a.u.)
- GTTACATACTGTGATAGTTTGTTTAATGCTAAATCTAGTACGGAGTCACCTAGTGCAG — higher, 43300 fluorescence intensity (a.u.)
- TGTTTATTGGCTTTGTCATATGATAAATGAATTAATTGTTCGGAGTCACCTAGTGCAG — higher, 30500 fluorescence intensity (a.u.)
- ACTATTGTTTGGTAGTAAAATTGATAATTAAATGACTATACGGAGTCACCTAGTGCAG — higher, 40900 fluorescence intensity (a.u.)
- CTCATAGTCATAGTTACTGATTTGTTTGCTCATAGTCATACGGAGTCACCTAGTGCAG — higher, 22700 fluorescence intensity (a.u.)
- TATATGAAATTATTATTTGATTTCTTGATCATATAATGTACGGAGTCACCTAGTGCAG — lower, 3440 fluorescence intensity (a.u.)
- TTGAAATGTTTAAGTTGTTTTAAAATTATTCTATATATTTCGGAGTCACCTAGTGCAG — higher, 37800 fluorescence intensity (a.u.)
- TTTGATGCTGATTATAGGAAAATGTAAATGTTTCTATATACGGAGTCACCTAGTGCAG — higher, 39500 fluorescence intensity (a.u.)

— PMC7819943, “Rice protein-binding microarrays: a tool to detect cis-acting elements near promoter regions in rice”
